Holding throughout (experiment): DAPPL (digital affinity profiling via proximity ligation, sequencing); 10 mM Tris-HCl pH 7.5, 50 mM NaCl, 1 mM DTT, 4% glycerol, room temperature, 30 min; GST-TFs on glutathione beads, 16-mer random dsDNA library, 0.1% formaldehyde crosslink after washing; high values mean tight binding
The target of one test is T1, FLI1 (Homo sapiens, UniProt Q01543 1-452).
T1 sequence: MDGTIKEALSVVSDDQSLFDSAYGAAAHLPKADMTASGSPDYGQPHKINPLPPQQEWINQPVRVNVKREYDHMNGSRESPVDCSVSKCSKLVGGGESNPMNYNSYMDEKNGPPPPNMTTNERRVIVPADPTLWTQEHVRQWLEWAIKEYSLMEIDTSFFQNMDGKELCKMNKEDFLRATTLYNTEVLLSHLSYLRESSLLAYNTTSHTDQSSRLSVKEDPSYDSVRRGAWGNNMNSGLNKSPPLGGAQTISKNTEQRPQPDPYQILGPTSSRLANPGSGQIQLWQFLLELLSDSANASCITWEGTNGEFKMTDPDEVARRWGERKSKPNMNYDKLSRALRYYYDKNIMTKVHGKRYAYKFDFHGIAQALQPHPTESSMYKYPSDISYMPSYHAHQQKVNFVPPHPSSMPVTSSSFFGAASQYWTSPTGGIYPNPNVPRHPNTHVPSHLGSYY
To be noted: protein: recombinant; tags: N-terminal GST; dsDNA, one strand shown. Put shortly:
(§1)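 Binding signal is each hexamer's read frequency for a factor divided by its frequency in the tag-only sample. The factors were GST-fused human transcription factors from yeast, captured on glutathione beads, DNA-barcoded and pooled with that sample. Pools were incubated with 200 nmole of a random double-stranded 16-mer DNA library in Tris/NaCl/DTT/glycerol buffer at room temperature for 30 min, then washed, crosslinked with 0.1% formaldehyde, proximity-ligated with BsaI/T4 ligase (1 h, 37 °C), PCR-amplified and sequenced on an Illumina NextSeq500.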

The target of a further test is T2, ELK1 (Homo sapiens, UniProt P19419 1-428).
T2 sequence: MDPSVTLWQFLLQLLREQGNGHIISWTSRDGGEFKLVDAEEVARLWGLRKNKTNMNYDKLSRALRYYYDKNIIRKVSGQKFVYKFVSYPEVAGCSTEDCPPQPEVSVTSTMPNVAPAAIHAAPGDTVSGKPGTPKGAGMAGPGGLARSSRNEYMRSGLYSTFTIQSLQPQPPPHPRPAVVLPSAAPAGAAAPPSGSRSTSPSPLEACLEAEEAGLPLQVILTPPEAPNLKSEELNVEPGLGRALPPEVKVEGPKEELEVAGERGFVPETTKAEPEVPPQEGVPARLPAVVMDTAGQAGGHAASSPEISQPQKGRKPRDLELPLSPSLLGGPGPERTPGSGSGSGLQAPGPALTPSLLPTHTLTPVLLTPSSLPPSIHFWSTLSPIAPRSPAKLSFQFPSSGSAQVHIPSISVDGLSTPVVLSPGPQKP
To be noted: protein: recombinant; tags: N-terminal GST; dsDNA, one strand shown. Put shortly:
as §1

Another test has as its target T3, GABPA (Homo sapiens, UniProt Q06546 1-454).
T3 sequence: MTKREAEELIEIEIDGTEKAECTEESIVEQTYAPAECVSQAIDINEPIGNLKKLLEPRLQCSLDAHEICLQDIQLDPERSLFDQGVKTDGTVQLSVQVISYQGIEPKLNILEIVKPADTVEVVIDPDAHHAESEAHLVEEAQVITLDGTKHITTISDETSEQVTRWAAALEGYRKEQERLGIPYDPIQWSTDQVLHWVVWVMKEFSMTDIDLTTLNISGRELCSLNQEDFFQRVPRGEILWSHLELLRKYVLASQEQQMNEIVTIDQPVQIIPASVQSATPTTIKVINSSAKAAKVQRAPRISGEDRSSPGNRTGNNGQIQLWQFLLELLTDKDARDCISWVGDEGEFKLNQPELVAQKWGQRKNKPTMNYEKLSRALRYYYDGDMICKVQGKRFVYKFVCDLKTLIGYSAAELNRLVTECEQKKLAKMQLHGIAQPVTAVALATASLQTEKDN
To be noted: protein: recombinant; tags: N-terminal GST; dsDNA, one strand shown. Put shortly: as §1

In the next test the target is T4, ERG (Homo sapiens, UniProt P11308 1-479).
T4 sequence: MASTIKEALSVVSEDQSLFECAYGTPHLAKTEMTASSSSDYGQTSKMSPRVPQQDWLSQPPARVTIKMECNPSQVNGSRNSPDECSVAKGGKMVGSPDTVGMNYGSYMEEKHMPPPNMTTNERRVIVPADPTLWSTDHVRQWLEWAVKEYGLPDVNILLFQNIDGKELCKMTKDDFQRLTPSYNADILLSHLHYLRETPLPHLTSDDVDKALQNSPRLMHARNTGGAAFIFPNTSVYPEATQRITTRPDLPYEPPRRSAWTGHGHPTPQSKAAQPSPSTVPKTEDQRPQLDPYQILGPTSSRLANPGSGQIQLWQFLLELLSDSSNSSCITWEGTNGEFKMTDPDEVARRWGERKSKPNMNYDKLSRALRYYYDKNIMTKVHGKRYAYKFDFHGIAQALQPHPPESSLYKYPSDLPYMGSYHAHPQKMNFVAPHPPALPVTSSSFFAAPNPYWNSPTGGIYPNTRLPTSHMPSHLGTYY
As to conditions: protein: recombinant; tags: N-terminal GST; dsDNA, one strand shown. Put shortly: as §1

For a further test, the target named is ELF1 (Homo sapiens, UniProt P32519 1-619). To be noted: protein: recombinant; tags: N-terminal GST; dsDNA, one strand shown. Put shortly:
as §1

The next test has as its target T5, EHF (Homo sapiens, UniProt Q9NZC4 1-300).
T5 sequence: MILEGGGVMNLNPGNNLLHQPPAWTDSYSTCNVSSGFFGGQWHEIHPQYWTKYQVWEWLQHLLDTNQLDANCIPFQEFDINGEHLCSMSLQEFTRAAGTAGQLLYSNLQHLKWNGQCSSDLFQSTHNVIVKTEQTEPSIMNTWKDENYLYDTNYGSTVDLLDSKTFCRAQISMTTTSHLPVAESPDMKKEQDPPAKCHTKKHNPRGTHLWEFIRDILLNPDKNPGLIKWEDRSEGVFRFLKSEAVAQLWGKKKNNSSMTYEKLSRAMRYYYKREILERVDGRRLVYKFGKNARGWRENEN
To be noted: protein: recombinant; tags: N-terminal GST; dsDNA, one strand shown. Put shortly:
as §1

The next test addresses SPI1 (Homo sapiens, UniProt P17947 1-270). As to conditions: protein: recombinant; tags: N-terminal GST; dsDNA, one strand shown. Put shortly:
as §1

Another test has as its target SPIB (Homo sapiens, UniProt Q01892 1-262). As to conditions: protein: recombinant; tags: N-terminal GST; dsDNA, one strand shown. Put shortly: as §1
The target in another test is T6, ELK3 (Homo sapiens, UniProt P41970 1-407).
T6 sequence: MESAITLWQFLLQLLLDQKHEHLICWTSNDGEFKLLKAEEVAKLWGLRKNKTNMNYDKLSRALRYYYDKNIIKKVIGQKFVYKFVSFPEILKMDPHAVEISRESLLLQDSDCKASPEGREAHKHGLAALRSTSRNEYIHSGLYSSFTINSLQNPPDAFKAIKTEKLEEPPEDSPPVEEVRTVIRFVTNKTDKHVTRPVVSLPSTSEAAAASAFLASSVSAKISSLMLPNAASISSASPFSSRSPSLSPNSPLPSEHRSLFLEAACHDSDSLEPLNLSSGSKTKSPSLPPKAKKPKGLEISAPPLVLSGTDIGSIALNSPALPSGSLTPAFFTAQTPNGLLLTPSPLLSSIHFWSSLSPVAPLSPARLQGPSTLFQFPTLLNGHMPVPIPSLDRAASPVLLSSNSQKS
As to conditions: protein: recombinant; tags: N-terminal GST; dsDNA, one strand shown. Put shortly: as §1

The target in the next test is T7, FEV (Homo sapiens, UniProt Q99581 1-238).
T7 sequence: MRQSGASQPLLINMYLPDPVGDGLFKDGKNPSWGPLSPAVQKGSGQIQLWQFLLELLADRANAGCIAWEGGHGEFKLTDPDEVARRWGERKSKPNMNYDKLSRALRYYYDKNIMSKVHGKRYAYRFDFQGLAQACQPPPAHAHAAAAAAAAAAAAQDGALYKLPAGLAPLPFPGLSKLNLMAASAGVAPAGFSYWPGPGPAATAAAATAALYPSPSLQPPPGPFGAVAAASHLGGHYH
To be noted: protein: recombinant; tags: N-terminal GST; dsDNA, one strand shown. Put shortly:
as §1

The next test deals with ETV5 (Homo sapiens, UniProt P41161 1-510). To be noted: protein: recombinant; tags: N-terminal GST; dsDNA, one strand shown. Put shortly:
as §1

Another test deals with HSF1 (Homo sapiens, UniProt Q00613 1-529). To be noted: protein: recombinant; tags: N-terminal GST; chain copies: 3; dsDNA, one strand shown. Put shortly: as §1
HSF1, sequence (Q00613 whole entry): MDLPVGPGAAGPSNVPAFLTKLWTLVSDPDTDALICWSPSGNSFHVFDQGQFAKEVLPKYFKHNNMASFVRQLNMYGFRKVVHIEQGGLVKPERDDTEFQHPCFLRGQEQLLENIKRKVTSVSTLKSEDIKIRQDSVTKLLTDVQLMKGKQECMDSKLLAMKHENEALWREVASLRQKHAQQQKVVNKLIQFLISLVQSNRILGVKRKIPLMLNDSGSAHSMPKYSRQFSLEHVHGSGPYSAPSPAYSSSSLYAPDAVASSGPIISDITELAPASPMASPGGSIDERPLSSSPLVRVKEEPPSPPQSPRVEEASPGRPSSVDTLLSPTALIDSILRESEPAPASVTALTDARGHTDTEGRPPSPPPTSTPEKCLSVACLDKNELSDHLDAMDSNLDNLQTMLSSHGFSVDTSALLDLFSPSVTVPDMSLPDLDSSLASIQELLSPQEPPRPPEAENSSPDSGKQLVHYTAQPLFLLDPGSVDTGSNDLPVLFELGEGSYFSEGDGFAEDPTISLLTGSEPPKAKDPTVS
A further test concerns the target T8, SPIC (Homo sapiens, UniProt Q8N5J4 1-248).
T8 sequence: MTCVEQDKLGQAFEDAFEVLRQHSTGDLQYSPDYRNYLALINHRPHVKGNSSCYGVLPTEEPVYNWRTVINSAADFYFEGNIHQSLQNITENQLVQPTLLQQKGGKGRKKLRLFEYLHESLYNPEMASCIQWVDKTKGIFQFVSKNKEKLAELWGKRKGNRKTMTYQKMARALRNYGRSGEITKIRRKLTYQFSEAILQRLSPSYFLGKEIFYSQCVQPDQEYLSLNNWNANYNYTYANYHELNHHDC
To be noted: protein: recombinant; tags: N-terminal GST; dsDNA, one strand shown. Put shortly: as §1

The target of a further test is ELF4 (Homo sapiens, UniProt Q99607 1-663). To be noted: protein: recombinant; tags: N-terminal GST; dsDNA, one strand shown. Put shortly:
as §1

The next test addresses T9, ELK4 (Homo sapiens, UniProt P28324-2 1-405).
T9 sequence: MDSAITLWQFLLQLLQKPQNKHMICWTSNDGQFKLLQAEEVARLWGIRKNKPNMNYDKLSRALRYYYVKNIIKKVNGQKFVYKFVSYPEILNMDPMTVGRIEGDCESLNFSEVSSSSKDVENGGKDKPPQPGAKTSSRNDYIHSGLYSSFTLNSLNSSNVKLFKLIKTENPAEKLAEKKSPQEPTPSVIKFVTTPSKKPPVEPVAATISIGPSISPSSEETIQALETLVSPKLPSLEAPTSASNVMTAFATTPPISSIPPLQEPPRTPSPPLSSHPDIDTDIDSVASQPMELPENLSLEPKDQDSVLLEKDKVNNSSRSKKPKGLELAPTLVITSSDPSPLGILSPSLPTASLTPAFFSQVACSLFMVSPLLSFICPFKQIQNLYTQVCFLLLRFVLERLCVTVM
To be noted: protein: recombinant; tags: N-terminal GST; dsDNA, one strand shown. Put shortly:
as §1

In the next test the target is T10, ETV2 (Homo sapiens, UniProt O00321 1-342).
T10 sequence: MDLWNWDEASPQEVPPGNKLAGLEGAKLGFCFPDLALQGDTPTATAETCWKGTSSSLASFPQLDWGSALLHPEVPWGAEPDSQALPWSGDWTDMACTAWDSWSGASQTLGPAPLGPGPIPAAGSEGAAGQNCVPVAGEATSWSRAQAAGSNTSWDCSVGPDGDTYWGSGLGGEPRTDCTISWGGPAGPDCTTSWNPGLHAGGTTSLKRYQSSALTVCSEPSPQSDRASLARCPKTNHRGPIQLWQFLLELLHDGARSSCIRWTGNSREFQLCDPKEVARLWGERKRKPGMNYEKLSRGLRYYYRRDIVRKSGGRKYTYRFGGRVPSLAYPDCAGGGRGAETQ
To be noted: protein: recombinant; tags: N-terminal GST; dsDNA, one strand shown. Put shortly:
as §1

Another test addresses T11, ELF3 (Homo sapiens, UniProt P78545 1-371).
T11 sequence: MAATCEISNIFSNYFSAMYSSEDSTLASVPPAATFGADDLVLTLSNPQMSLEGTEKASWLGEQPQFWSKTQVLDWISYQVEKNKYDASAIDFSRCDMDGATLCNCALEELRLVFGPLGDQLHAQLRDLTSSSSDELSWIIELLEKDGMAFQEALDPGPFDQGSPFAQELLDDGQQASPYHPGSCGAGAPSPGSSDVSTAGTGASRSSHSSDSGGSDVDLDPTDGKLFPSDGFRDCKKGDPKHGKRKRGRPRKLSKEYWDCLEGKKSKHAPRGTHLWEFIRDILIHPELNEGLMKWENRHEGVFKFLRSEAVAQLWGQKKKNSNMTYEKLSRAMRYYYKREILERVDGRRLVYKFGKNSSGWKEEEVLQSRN
To be noted: protein: recombinant; tags: N-terminal GST; dsDNA, one strand shown. Put shortly: as §1

For the next test, the target named is CRX (Homo sapiens, UniProt O43186 1-299). As to conditions: protein: recombinant; tags: N-terminal GST; dsDNA, one strand shown. Put shortly: as §1
CRX, sequence (O43186 whole entry): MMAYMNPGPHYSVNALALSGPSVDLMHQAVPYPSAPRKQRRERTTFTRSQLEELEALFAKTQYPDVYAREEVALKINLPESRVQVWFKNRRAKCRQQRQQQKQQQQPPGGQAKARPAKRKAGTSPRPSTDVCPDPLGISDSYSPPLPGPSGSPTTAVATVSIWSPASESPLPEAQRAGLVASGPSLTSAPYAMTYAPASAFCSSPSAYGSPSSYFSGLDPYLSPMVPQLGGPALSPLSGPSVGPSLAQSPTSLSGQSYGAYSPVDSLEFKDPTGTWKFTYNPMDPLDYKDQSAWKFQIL
A further test has as its target ETV1 (Homo sapiens, UniProt P50549 1-477). As to conditions: protein: recombinant; tags: N-terminal GST; dsDNA, one strand shown. Put shortly:
as §1

SPIB, sequence (Q01892 whole entry): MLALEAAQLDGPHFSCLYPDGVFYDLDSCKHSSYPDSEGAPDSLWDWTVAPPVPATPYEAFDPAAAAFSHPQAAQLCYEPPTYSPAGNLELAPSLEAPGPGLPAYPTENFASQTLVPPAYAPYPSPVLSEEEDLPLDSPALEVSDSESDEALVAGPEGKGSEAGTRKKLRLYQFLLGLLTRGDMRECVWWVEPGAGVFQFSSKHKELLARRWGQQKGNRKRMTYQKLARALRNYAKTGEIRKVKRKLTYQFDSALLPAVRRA
ELF4, sequence (Q99607 whole entry): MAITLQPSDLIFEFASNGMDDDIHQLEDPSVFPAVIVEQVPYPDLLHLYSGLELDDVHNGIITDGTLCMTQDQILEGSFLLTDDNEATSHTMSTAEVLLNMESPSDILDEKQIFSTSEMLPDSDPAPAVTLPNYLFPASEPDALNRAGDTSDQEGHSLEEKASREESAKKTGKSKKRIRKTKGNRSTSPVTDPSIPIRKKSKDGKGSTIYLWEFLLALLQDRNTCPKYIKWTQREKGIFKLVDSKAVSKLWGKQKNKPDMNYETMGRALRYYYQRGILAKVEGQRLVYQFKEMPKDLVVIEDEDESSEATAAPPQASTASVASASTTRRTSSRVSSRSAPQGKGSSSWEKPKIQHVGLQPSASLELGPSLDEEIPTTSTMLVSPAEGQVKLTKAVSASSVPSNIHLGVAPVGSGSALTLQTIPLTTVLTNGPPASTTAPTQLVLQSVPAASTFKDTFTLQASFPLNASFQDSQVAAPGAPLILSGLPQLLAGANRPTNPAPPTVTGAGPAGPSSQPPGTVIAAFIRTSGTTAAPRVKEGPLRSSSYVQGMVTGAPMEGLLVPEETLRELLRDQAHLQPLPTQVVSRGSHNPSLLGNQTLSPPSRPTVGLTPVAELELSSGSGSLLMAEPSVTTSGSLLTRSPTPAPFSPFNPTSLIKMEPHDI
ETV1, sequence (P50549 whole entry): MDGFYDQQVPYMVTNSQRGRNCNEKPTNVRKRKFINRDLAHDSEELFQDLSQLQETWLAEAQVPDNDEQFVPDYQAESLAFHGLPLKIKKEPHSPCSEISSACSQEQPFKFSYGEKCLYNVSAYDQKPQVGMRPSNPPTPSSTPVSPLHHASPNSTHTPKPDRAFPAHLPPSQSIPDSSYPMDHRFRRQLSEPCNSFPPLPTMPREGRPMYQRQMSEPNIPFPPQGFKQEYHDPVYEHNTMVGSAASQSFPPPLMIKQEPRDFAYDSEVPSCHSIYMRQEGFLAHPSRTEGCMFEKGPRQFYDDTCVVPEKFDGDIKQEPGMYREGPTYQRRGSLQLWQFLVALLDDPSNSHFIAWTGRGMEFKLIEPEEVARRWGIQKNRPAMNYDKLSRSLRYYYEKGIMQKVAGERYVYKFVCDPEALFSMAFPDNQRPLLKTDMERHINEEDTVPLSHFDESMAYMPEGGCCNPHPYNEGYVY
ELF1, sequence (P32519 whole entry): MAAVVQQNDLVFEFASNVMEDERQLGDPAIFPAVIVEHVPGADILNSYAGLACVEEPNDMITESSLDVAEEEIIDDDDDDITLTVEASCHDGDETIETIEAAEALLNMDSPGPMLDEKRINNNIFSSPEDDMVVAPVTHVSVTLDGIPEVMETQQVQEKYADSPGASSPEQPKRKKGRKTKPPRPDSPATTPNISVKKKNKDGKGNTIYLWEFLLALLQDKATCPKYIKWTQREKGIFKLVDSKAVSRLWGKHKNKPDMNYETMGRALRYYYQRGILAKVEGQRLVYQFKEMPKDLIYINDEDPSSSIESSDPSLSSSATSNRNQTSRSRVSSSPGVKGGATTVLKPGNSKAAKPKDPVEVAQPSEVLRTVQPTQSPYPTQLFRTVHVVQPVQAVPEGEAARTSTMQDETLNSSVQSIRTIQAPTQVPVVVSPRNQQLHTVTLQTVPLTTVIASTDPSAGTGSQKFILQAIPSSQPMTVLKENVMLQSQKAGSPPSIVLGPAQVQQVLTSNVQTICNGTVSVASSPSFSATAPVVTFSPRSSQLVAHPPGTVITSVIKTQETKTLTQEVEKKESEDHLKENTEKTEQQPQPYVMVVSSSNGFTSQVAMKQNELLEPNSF
ETV5, sequence (P41161 whole entry): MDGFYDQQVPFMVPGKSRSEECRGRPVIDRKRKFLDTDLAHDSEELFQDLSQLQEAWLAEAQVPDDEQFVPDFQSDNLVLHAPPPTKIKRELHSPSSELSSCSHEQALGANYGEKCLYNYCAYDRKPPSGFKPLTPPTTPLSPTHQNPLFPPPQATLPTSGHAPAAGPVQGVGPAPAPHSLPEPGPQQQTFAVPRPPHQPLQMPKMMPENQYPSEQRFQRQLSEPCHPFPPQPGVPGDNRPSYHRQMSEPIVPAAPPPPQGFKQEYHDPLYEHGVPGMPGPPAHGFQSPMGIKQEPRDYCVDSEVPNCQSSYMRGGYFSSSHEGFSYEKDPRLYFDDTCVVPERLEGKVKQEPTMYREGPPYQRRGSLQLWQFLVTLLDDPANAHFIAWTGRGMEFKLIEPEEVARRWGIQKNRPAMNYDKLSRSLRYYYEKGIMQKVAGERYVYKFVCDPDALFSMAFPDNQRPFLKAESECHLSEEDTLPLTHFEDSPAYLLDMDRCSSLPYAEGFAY

As for CTCACT, the binding signal in the test with FLI1 is 1.61 fold enrichment (6-mer frequency, TF over GST control); in the test with ELK1, 1.76 fold enrichment (6-mer frequency, TF over GST control); with GABPA it was 1.59 fold enrichment (6-mer frequency, TF over GST control); with ERG, 1.57 fold enrichment (6-mer frequency, TF over GST control); in the test with ELF1, 1.49 fold enrichment (6-mer frequency, TF over GST control); with EHF, 1.56 fold enrichment (6-mer frequency, TF over GST control). Moreover, the binding signal with SPI1 was 1.68 fold enrichment (6-mer frequency, TF over GST control); in the test with SPIB, 1.66 fold enrichment (6-mer frequency, TF over GST control); with ELK3, 1.5 fold enrichment (6-mer frequency, TF over GST control); with FEV it was 1.63 fold enrichment (6-mer frequency, TF over GST control); with ETV5, 1.4 fold enrichment (6-mer frequency, TF over GST control); with HSF1 it was 1.36 fold enrichment (6-mer frequency, TF over GST control). In addition, the binding signal in the test with SPIC is 1.57 fold enrichment (6-mer frequency, TF over GST control); in the test with ELF4, 1.53 fold enrichment (6-mer frequency, TF over GST control); with ELK4, 1.38 fold enrichment (6-mer frequency, TF over GST control); with ETV2, 1.51 fold enrichment (6-mer frequency, TF over GST control); with ELF3, 1.63 fold enrichment (6-mer frequency, TF over GST control); with CRX, 1.27 fold enrichment (6-mer frequency, TF over GST control). Also, the binding signal with ETV1 was 1.49 fold enrichment (6-mer frequency, TF over GST control).

These data come from paper PMC7862700, “An all-to-all approach to the identification of sequence-specific readers for epigenetic DNA modifications on cytosine”.
